Results on 31 molecules are retold here after PubChem BioAssay (EPA / NIEHS).

Values joined by “and” are separate entries in the source; they are usually repeats but may differ in a detail not shown here. Equal values may be shown once. Records with an inconclusive call do not appear. More than one record can exist for a structure, and the calls need not agree. Active and inactive are the calls of the source. How the source made its calls, unless noted: active means hit-call score of the fitted dose curve at least 0.9, where 1 is the maximum; inconclusive means response in the unintended direction; inactive means score below 0.9.

A short description of test [1]: TOX21_p53_BLA_p2_viability: Viability Assessment in the Tox21 HCT-116 p53 Agonism Beta-lactamase Assay, Phase 2 (AID 2283591).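 Further: compound exposure lasted 16 h at 37 °C; actives lower the ATP signal meaning cytotoxicity.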 Put shortly:
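Cytotoxicity readout: CellTiter-Glo ATP luminescence, 30 min at room temperature, after the beta-lactamase read. Cells were HCT116 exposed 16 h at 37C to compounds pin-transferred at 217-fold dilution from DMSO stocks.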

The target in test [2] is Cellular tumor antigen p53 (Homo sapiens) (UniProt P04637). In words: TOX21_p53_BLA_p2_ratio: Tox21 HCT-116 p53 Agonism Beta-lactamase Assay, Ratio, Phase 2 (AID 2283592). Put shortly:
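Read-out is the blue/green (460/530 nm, 405 nm excitation) ratio after 2 h CCF4-AM loading, fitted as gain versus DMSO. Compounds, pinned at 217-fold dilution from DMSO stocks, stayed 16 h on HCT-116 beta-lactamase reporter cells seeded 5 h earlier.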

The target is the same in test [3]. In words: TOX21_p53_BLA_p3_ratio: Tox21 HCT-116 p53 Agonism Beta-lactamase Assay, Ratio, Phase 3 (AID 2283596). Put shortly:
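Cells were seeded at 4000/well, rested 5 h at 37C, then dosed with DMSO compound solutions (217-fold dilution) for 16 h. CCF4-AM substrate was loaded for 2 h at room temperature, and the 460/530 nm emission ratio was fitted for gain of signal versus DMSO.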

The target is the same in test [4]. In words: TOX21_p53_BLA_p5_ratio: Tox21 HCT-116 p53 Agonism Beta-lactamase Assay, Ratio, Phase 5 (AID 2283599). Put shortly:
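Beta-lactamase reporter ratio (blue 460 nm over green 530 nm, 405 nm excitation) after 2 h CCF4-AM loading, in HCT-116 cells exposed 16 h at 37 C to compounds pinned at 217-fold dilution. Increases relative to DMSO baseline scored.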

Test [5] in a line: TOX21_p53_BLA_p5_viability: Viability Assessment in the Tox21 HCT-116 p53 Agonism Beta-lactamase Assay, Phase 5 (AID 2283600). Put shortly: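 Viability came from CellTiter-Glo ATP luminescence, read after 30 min at room temperature. Before this, HCT-116 p53-bla cells (4000/well) had 16 hours of compound exposure at 37C, with DMSO stocks diluted 217-fold on transfer.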
The target of test [6] is Cellular tumor antigen p53 (Homo sapiens) (UniProt P04637). In words: TOX21_p53_BLA_p4_ratio: Tox21 HCT-116 p53 Agonism Beta-lactamase Assay, Ratio, Phase 4 (AID 2283601). In outline: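 Signal is the blue/green (460nm/530nm) ratio of cleaved versus uncleaved CCF4-AM substrate, read after 2 h substrate loading. Cells were HCT116 carrying the p53-responsive beta-lactamase reporter, dosed 16 h at 37C, 5% CO2; CellTiter-Glo measured in parallel.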

Test [7] is described as follows: TOX21_p53_BLA_p3_viability: Viability Assessment in the Tox21 HCT-116 p53 Agonism Beta-lactamase Assay, Phase 3 (AID 2283593).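 Further: cells exposed to compound for 16 h before reading.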 Put shortly:
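Cellular ATP was quantified by CellTiter-Glo luminescence, read after 30 min at room temperature. Beforehand, HCT116 cells (4000/well) received compound 5 h post-seeding, 217-fold diluted from DMSO, then incubated 16 h at 37C.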

The nature of test [8]: TOX21_p53_BLA_p4_viability: Viability Assessment in the Tox21 HCT-116 p53 Agonism Beta-lactamase Assay, Phase 4 (AID 2283597).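 Further: hits lower the luminescence signal meaning cytotoxicity.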 In outline: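 Cytotoxicity as reduced cellular ATP (CellTiter-Glo luminescence, 30 min room temperature), measured in the same wells following the CCF4 FRET p53 reading. Human HCT-116 cells received compounds in DMSO (217-fold dilution) for 16 h.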

Test [9] deals with Thyroperoxidase (TPO), gene 54314. In words: CCTE_Simmons_AUR_rTPO: CCTE's Amplex UltraRed Assay for Thyroperoxidase (TPO) Inhibition, Simmons Lab (AID 2283662).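 On AC50: potency for loss of signal meaning inhibition of peroxidase activity.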 In outline:
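Cell-free peroxidase activity assay using rat thyroid gland microsomes with excess H2O2 (300 uM) and 25 uM Amplex UltraRed. Compounds tested from 5 nM to 87.5 uM; fluorescence measured after 30 min at 37C, analysed relative to DMSO baseline.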

A short description of test [10]: CCTE_Simmons_CellTiterGLO_HEK293T: Viability Assessment in CCTE's Assays for Thyroperoxidase (TPO) Inhibition, Simmons Lab (AID 2283665). Put shortly:
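Luminescent ATP readout (CellTiter-Glo, 20 min at room temperature) after 24 hr exposure of HEK293T cells to 5 nM–87.5 uM final compound; signal loss relative to DMSO vehicle indicated cytotoxicity; dichlone titrated as positive control.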
(In ATP-based viability assays light output follows the ATP content of the culture.)

Test [11] concerns the target Luciferin 4-monooxygenase (Photinus pyralis) (UniProt P08659). Nature of the test: CCTE_Simmons_QuantiLum_inhib_2: CCTE's Firefly Luciferase Inhibition Assay, Simmons Lab (AID 2283767).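 On AC50: potency for inhibitors that lower luciferase luminescence relative to DMSO.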 In outline: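 Cell-free QuantiLum luciferase, 5 ng/well; compounds 5 nM–87.5 uM final, 8 conc, 0.5% DMSO; 30 min, 37C, dark. Detection reagent (150 uM D-luciferin, 147 uM dATP, CoA, DTT, pH 7.8 final) injected per well, kinetic luminescence. Triplicate biological replicates.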

A short description of test [12]: ACEA_AR_agonist_AUC_viability: ACEA Biosciences xCELLigence Real-Time Cell Analysis on Androgen Receptor Agonism for Viability (AID 2283775).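 On AC50: viability read 80 hours after compound addition.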 In outline: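 Viability endpoint from xCELLigence impedance in 22Rv1 prostate cells at 80 h. Eight-point series, 100 uM maximum final.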
Test [13] can be described thus: STM_H9_OrnCyssISnorm_ratio: Stemina devTOX quickPredict H9 human embryonic stem cell (hESC)-based Assay for Ornithine (ORN):Cystine (CYSS) Ratio (AID 2283714). Put shortly:
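Ratio of internal-standard-normalized ornithine to cystine, measured by UPLC-HRMS in spent media from the last 24 h. H9 cells kept pluripotent, dosed 72 h with daily media and compound renewal; DMSO 0.1% serves as baseline.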

Test [14] in a line: CEETOX_H295R_MTT_cell_viability: Viability Assessment in the CeeTox HT-H295R MTT Assay (AID 2283718; active means hit-call score of the fitted dose curve at least 0.9, where 1 is the maximum; inactive means score below 0.9). In outline: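 MTT reduction (0.5 mg/ml, 4 h at 37 C; absorbance at 570 and 650 nm) gave viability as background-corrected percent change versus controls. H295R cells had 48 h forskolin (10 uM) prestimulation, then 48 h chemical exposure at 0.1% DMSO.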

Luciferin 4-monooxygenase (Photinus pyralis), sequence (P08659 whole entry, looked up): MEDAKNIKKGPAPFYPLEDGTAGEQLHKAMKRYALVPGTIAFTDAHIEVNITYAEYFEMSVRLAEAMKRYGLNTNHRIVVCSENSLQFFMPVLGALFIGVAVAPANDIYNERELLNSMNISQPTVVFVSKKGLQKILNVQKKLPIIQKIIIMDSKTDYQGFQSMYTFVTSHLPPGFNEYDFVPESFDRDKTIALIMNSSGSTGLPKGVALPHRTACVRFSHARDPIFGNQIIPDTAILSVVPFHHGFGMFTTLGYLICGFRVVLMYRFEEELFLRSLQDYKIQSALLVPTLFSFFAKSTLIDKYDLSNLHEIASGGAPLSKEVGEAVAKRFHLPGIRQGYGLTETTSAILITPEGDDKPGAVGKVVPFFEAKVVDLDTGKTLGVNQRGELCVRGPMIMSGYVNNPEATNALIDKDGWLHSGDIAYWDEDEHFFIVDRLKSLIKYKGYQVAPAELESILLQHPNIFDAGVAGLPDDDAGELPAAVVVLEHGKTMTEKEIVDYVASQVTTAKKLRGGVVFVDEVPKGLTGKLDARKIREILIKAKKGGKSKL
Cellular tumor antigen p53 (Homo sapiens), sequence (P04637 whole entry, looked up): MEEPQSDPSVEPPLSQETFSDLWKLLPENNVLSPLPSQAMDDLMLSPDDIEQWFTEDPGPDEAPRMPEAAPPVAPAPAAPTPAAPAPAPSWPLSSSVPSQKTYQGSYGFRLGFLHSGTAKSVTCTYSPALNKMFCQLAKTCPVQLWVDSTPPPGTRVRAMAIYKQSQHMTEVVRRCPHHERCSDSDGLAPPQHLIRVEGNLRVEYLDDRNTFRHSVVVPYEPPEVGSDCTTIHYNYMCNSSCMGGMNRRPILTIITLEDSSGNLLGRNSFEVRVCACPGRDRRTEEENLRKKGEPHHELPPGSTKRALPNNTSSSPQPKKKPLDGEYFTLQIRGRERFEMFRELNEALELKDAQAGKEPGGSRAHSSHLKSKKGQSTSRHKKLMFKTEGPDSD

Regarding `CCCOCCOCCOCCO`, the molecule was classed as inactive in test [1], in test [2], in test [3], in test [4], in test [5] and in [6].

Turning to `O=C(O)c1ccccc1Nc1cccc(C(F)(F)F)c1`, the call in test [1], in test [7], in [3], in test [4], in test [5] and in test [6] was inactive. The AC50 in test [8] is 22.7 µM (active) and 23 µM (active); in test [4], 46.1 µM (active); in [6], 39.5 µM (active).

As to `O=C(c1ccccc1)c1ccc(O)c(O)c1O`, the outcome in test [1], in [2], in test [3], in test [4], in test [6] and in [10] was inactive. For the same molecule, the outcome in test [11] was inactive. Also, the AC50 in [9] is 2.12 µM (active).

Take `CC(=O)c1ccc[nH]1`: the molecule was classed as inactive in test [1], in test [2], in test [3], in test [8], in test [4] and in [6].

`O=c1c2ccccc2nnn1CCl`: the outcome in test [1], in test [7], in [3], in test [8], in test [4] and in test [5] was inactive. Further, in test [6], the outcome was inactive.

Turning to `O=C1C=CC(=O)O1`, the molecule was called inactive in test [1], in test [2], in test [4], in [5] and in test [6].

As to `NC(CO)(CO)CO`, the molecule was classed as inactive in [1], in test [2], in [3], in test [8], in [4] and in test [5]. In addition, the outcome in test [6] was inactive.

`O=C1c2ccccc2C(=O)C1c1nc2ccccc2c(Br)c1O`: the result in test [1], in [2], in test [7], in test [5] and in [6] was inactive.

Regarding `c1ccc2c(c1)ccc1cc3c(ccc4ccccc43)cc12`, the molecule was called inactive in test [1], in [2], in [3], in test [8], in [4] and in test [5]. The outcome in test [6], in test [9] and in test [10] was inactive. Also, the results for the AC50 in test [11] and in [12] were 0.105 µM (active) and 0.341 µM (active), respectively.

With `Nc1ccc(N)c(Cl)c1`, the outcome in test [1], in test [7], in [8], in [4], in test [5] and in [6] was inactive. The concentration at half-maximal activity (AC50) in test [3] was 76.2 µM (active); in test [4], 75.2 µM (active); in test [6], 72.1 µM (active); in [13] it was 13.5 µM (active).

Turning to `O=c1[nH]c(=O)c2[nH]c(=O)[nH]c2[nH]1`, the outcome in test [1], in [2], in test [4] and in test [6] was inactive.

In the case of `[Cl][Bi]([Cl])([c]1ccccc1)([c]1ccccc1)[c]1ccccc1`, the AC50 was 13.9 µM (active) in test [1]; 71.4 µM (active) in test [7]; 76.2 µM (active) in test [3]; 11.2 µM (active) in test [8]; 67.7 µM (active) in [4]; 58.1 µM (active) in test [5]. Besides, the AC50 in [6] was 14.1 µM (active).

Consider `C=CC(=O)OCCC(=O)O`, for which the result in [1], in [2], in [3] and in test [6] was inactive.

In the case of `O=C(Cl)c1cc(C(=O)Cl)cc(C(=O)Cl)c1`, the result in test [1], in test [2], in test [3], in [8], in test [4] and in test [5] was inactive.

On to `CC(=O)NS(=O)(=O)c1ccc(N)cc1`, for which the molecule was called inactive in test [1], in test [7], in test [3], in [8], in [4] and in test [5]. Besides, the result in [6] was inactive.

As for `O=C(O)c1cc2ccccc2nc1C(=O)O`, the molecule was called inactive in [1], in test [2], in [4] and in test [6].

With `Nc1ccc(N=Nc2ccccc2)c(N)n1`, the molecule was called inactive in [1], in test [7], in test [8], in test [4], in [5] and in test [6]. Also, the AC50 in [3] was 87.8 µM (active) and 85.8 µM (active) and 43.2 µM (active); in [4] it was 83.5 µM (active) and 85.4 µM (active).

Take `Cc1ccc([N+](=O)[O-])cc1S(=O)(=O)O`: the call in [1], in test [2], in [3], in test [5] and in test [6] was inactive.

Regarding `CCCCCCOc1cc(C)c(O)c(C)c1C`, the outcome in test [1], in [2], in test [7] and in test [4] was inactive. The AC50 is 46.1 µM (active) in [8] and 82.5 µM (active) in test [6].

Turning to `O=C1CCCC1`, the outcome in test [1], in test [2], in test [3], in [8], in test [4] and in test [5] was inactive. In test [6], the outcome was inactive.

For `CC(C)COC(=O)C=Cc1ccccc1`, the result in [1], in [2], in test [3], in test [4], in [5] and in test [6] was inactive.

`CC(C)(C)c1ccc(OC(=O)c2ccccc2O)cc1`: the outcome in test [1], in [2], in [8] and in [6] was inactive. In [12], the AC50 is 0.106 µM (active).

As for `CCO[Si](C)(OCC)OCC`, the result in [1], in test [2], in test [3], in test [4], in [5] and in [6] was inactive. Further, the outcome in test [12] was inactive.

With `CN(C)CCCN(C)C`, the molecule was called inactive in [1], in [2], in test [3], in test [4], in [5] and in test [6].

Take `CCOC(=O)NNc1nncc2ccccc12`: the molecule was classed as inactive in test [1], in test [2], in [3], in [4], in test [5] and in test [6].

Take `NC(=O)N=NC(N)=O`: the result in [1], in test [2], in [8], in test [4], in test [5] and in test [6] was inactive. Moreover, in test [12], the call was inactive.

As for `COC(=O)c1c(C)cc(O)c(C)c1O`, the result in test [1], in [2], in [4], in [5], in [6] and in test [14] was inactive. The outcome in [11] was inactive. In addition, the half-maximal activity concentration (AC50) in [9] was 11.6 µM (active).

With `C=C[Si](C)(C)O[Si](C)(C)C=C`, the result in test [1], in test [2], in [3] and in test [12] was inactive.

Regarding `c1ccc(-c2ccccn2)nc1`, the outcome in [1], in [3], in test [8], in [4], in test [5] and in test [6] was inactive.

Consider `O=C(Oc1ccccc1)c1ccc2ccccc2c1O`, for which the result in [1], in [7], in [3], in test [8], in test [4] and in [5] was inactive. Besides, in test [6], the result was inactive.

On to `O=C(/C=C/C=C/c1ccc2c(c1)OCO2)N1CCCCC1`, for which the molecule was classed as inactive in test [1], in [7], in [8], in test [4] and in test [6].

For orientation: AC50 means the midpoint of the concentration-response curve, whichever way the signal moves.
